# In PubChem BioAssay (Tox21):
# Results filed as inconclusive are left out. Where a call stands in place of a potency, no number is given. The source holds several records for some structures; these can differ, active in one and inactive in another. Calls of active or inactive are those of the source. Unless noted, calls follow the shape of the dose curve; as a rule, active = well fitted curve in the direction sought with a large enough effect in the repeat runs; inconclusive = weak or mixed curves; inactive = no such curve, though single readings can be large; an effect the other way counts as inactive or inconclusive.
# Tests used:
# [1] = qHTS assay to identify small molecule agonists of the estrogen receptor alpha (ER-alpha) signaling pathway in the presence of an antagonist - cell viability counter screen (AID 1259386);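 also: cells exposed to compounds for 22 h at 37 °C before the viability read; nearly all actives have a fitted effect of over 30% in size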; also: potency is read from the fitted curve at half-maximal effect; as to activity change, negative = cytotoxicity: series mostly up to about 92 µM
# How it was run: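 In this counter screen, compound effects on VM7Luc4E2 viability were tested in the presence of the antagonist ICI-182,780 at 10.0nM final. Compounds were dosed at 15 concentrations, exposure lasted 22hr, and the CellTiter-Fluor signal was read.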
# [2] = molecular target: Progesterone receptor (Homo sapiens) (UniProt P06401); assay: qHTS assay to identify small molecule agonists of the progesterone receptor (PR) signaling pathway (AID 1346784; calls by dose curve; also: nearly all actives have a fitted effect of over 30% in size)
# How it was run: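 Using charcoal-stripped serum (2%) to limit endogenous steroids, PR-UAS-bla HEK 293T cells received compounds for 16 hr at 37C after 6 hr plating; beta-lactamase FRET fluorescence was recorded following 2 hr substrate loading at room temperature.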
# [3] = molecular target: Progesterone receptor (Homo sapiens) (UniProt P06401); assay: qHTS assay to identify small molecule antagonists of the progesterone receptor (PR) signaling pathway (AID 1346795; active = well fitted inhibition curve with a large enough effect in the signal ratio in the repeat runs, not every such curve was filed as active; the % refers to the signal ratio; also: potency is read from the fitted curve at half-maximal effect)
# How it was run: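 Inhibition of R5020-induced (1 nM final) beta-lactamase reporter signal in PR-UAS-bla HEK293T cells was scored by FRET fluorescence after overnight (16 hr) compound treatment.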
# [4] = qHTS assay to identify small molecule antagonists of the progesterone receptor (PR) signaling pathway - cell viability counter screen (AID 1346798); also: nearly all actives have a fitted effect of over 50% in size; also: potency is read from the fitted curve at half-maximal effect; as to activity change, negative = cytotoxicity: series mostly up to about 92 µM
# How it was run: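 ATP content as viability readout: CellTiter-Glo luminescence, 30 min room temperature, in PR-UAS-bla HEK293T cells after 16 hr compound/R5020 treatment at 37C and 5% CO2.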
# [5] = qHTS assay to identify small molecule agonists of the TGF-beta/Smad signaling pathway - cell viability counter screen (AID 1346829); also: top concentration of the series differs between compounds; nearly all actives have a fitted effect of over 45% in size
# How it was run: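 Compound-treated SBE-bla HEK 293T cells (5 hr, 37 C) were assessed for viability with CellTiter-Glo in parallel with the reporter read.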
# [6] = qHTS assay to identify small molecule agonists of the TGF-beta/Smad signaling pathway (AID 1346859; active = well fitted activation curve with a large enough effect in the signal ratio in the repeat runs, not every such curve was filed as active; the % refers to the signal ratio; also: series mostly up to about 77 µM)
# How it was run: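 Stable Smad binding element-beta-lactamase HEK 293T cells; 5 hr compound exposure at 37 C under 5% CO2; 2 hr room-temperature substrate step; fluorescence excited at 405 nm, collected at 460 nm and 530 nm.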
# [7] = molecular target: Thyrotropin-releasing hormone receptor (Homo sapiens) (UniProt P34981); assay: qHTS assay to identify small molecule antagonists of the thyrotropin-releasing hormone receptor (TRHR) signaling pathway (AID 1346877; active = well fitted inhibition curve with a large enough effect in the repeat runs, not every such curve was filed as active; also: series mostly up to about 51 µM)
# How it was run: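 Kinetic fluorescence (3 min, 1 s resolution) following stimulation with TRH at 1 nM final; HEK293 cells bearing human TRHR; 5 min compound preincubation at RT; concentration-response over 15 points, triplicates.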
# [8] = molecular target: Thyrotropin-releasing hormone receptor (Homo sapiens) (UniProt P34981); assay: qHTS assay to identify small molecule agonists of the thyrotropin-releasing hormone receptor (TRHR) signaling pathway (AID 1346891; calls by dose curve;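 also: HEK293 cells expressing TRHR with calcium dye readout; series mostly up to about 58 µM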)
# How it was run: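 In 1536-format, 1500 TRHR-Hek293 cells per well grew 18 h, took up calcium dye for 2 h at 37 °C, received compound, and were read kinetically; 15-point titrations, triplicates.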
# [9] = Caspase-3/7 induction in HepG2 cells by small molecules, qHTS assay (AID 1346978); also: nearly all actives have a fitted effect of over 15% in size
# How it was run: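 Caspase-3/7 induction was measured by Caspase-Glo 3/7 luminescence (30 min, room temperature) after a 17 hr compound exposure of wild-type HepG2 cells seeded at 2,000 per well and pre-incubated 5 hr.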
# [10] = Caspase-3/7 induction in CHO-K1 cells by small molecules, qHTS assay (AID 1346980); also: nearly all actives have a fitted effect of over 15% in size; also: potency is read from the fitted curve at half-maximal effect
# How it was run: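 Luminescent Caspase-Glo 3/7 read (30min, room temperature) quantified apoptosis induction. Cells were wild-type CHO-K1, treated with compound for 17hr at 37 C and 5% CO2.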
# [11] = Caspase-3/7 induction in HepG2 cells by small molecules, qHTS cell viability counter screen (AID 1346981); also: nearly all actives have a fitted effect of over 30% in size; also: potency is read from the fitted curve at half-maximal effect; as to activity change, negative = cytotoxicity: series mostly up to about 92 µM
# How it was run: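 In this quantitative HTS counter screen, compounds delivered in DMSO were left on unmodified HepG2 cells for 16 hr at 37 C. Viability was then determined fluorometrically with CellTiter-Fluor, in parallel with caspase-3/7 induction in the same wells.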
# [12] = molecular target: Nuclear receptor subfamily 1 group I member 2 (Homo sapiens) (UniProt O75469); assay: Human pregnane X receptor (PXR) small molecule agonists, qHTS assay (AID 1346982); also: nearly all actives have a fitted effect of over 35% in size; also: potency is read from the fitted curve at half-maximal effect
# How it was run: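 Reporter HepG2 cells expressing PXR-Luc are cultured in charcoal-stripped FBS (5%), treated with compounds for 24 hr at 37 C, and assayed by ONE-Glo luminescence after 30 min at room temperature.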
# [13] = qHTS assay to identify small molecule agonists of the progesterone receptor (PR) signaling pathway - cell viability counter screen (AID 1346799; calls by dose curve; also: nearly all actives have a fitted effect of over 45% in size)
# How it was run: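 Cytotoxicity in PR-bla HEK293T cells: 16 h compound, 37C; CellTiter-Glo added post-FRET read; luminescence after 30 min RT.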
# [14] = qHTS assay to identify small molecule antagonists of the TGF-beta/Smad signaling pathway - cell viability counter screen (AID 1346824); also: nearly all actives have a fitted effect of over 50% in size
# How it was run: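 Cytotoxicity counter-screen run in the same wells as the beta-lactamase Smad reporter read: CellTiter-Glo luminescence after 30 min at room temperature. HEK 293T SBE-bla cells had 5 hr compound exposure at 37 C with TGF-beta1 (0.25 ng/mL stock).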
# [15] = Caspase-3/7 induction in CHO-K1 cells by small molecules, qHTS cell viability counter screen (AID 1346979); also: nearly all actives have a fitted effect of over 35% in size; also: potency is read from the fitted curve at half-maximal effect
# How it was run: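 To flag cytotoxic compounds, treated CHO-K1 wild-type cells were given CellTiter-Fluor at 16hr and read fluorescently after 1hr at 37C; the caspase-3/7 luminescence was measured in these same wells.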
# [16] = Human pregnane X receptor (PXR) small molecule agonists, qHTS cell viability counter screen (AID 1346977); also: nearly all actives have a fitted effect of over 50% in size
# How it was run: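 Readout is CellTiter-Fluor fluorescence from PXR-Luc HepG2 cells. Plated cells rested 5hr, then were treated with compounds for 24hr at 37C and 5% CO2, with reagent present during the last hour.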
# [17] = molecular target: Nuclear receptor subfamily 1 group I member 2 (Rattus norvegicus) (UniProt Q9R1A7); assay: Rat pregnane X receptor (rPXR) activation by small molecules, qHTS assay (AID 1346983); settings: rPXR luciferase reporter cells, One-Glo luminescence, 24 h; max activation: stronger effect = higher value; also: nearly all actives have a fitted effect of over 20% in size
# How it was run: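 Luminescent readout (One-Glo luciferase, 30 min room temperature) followed 24 hr compound treatment at 37 C of rPXR cells plated 2,000 per well and preincubated 5hr; qHTS format with compounds delivered in DMSO.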
# [18] = molecular target: Nuclear receptor subfamily 1 group I member 2 (Homo sapiens) (UniProt O75469); assay: Human pregnane X receptor (PXR) activation by small molecules, qHTS assay (AID 1346985); also: nearly all actives have a fitted effect of over 40% in size
# How it was run: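 DPX-2 cells (HepG2 co-transfected with a PXR response element and a CYP3A4-promoter luciferase construct) were seeded at 2,000 per well, rested 5 hr at 37C, then exposed to DMSO-dissolved compounds for 24 hr. Activation was read as luciferase luminescence.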
# Sequence of Nuclear receptor subfamily 1 group I member 2 (Homo sapiens) (O75469 whole entry, looked up): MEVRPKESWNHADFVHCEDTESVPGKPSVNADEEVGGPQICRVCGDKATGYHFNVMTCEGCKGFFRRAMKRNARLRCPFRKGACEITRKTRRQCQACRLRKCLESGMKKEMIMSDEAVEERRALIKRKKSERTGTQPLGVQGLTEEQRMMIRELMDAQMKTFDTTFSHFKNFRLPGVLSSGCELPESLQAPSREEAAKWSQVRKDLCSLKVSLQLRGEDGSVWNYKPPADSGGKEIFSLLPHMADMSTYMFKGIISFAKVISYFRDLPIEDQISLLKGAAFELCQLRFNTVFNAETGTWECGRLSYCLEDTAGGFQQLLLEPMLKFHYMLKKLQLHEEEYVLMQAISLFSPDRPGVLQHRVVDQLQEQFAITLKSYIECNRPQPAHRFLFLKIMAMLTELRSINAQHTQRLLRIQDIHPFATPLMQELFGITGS
# Sequence of Progesterone receptor (Homo sapiens) (P06401 whole entry, looked up): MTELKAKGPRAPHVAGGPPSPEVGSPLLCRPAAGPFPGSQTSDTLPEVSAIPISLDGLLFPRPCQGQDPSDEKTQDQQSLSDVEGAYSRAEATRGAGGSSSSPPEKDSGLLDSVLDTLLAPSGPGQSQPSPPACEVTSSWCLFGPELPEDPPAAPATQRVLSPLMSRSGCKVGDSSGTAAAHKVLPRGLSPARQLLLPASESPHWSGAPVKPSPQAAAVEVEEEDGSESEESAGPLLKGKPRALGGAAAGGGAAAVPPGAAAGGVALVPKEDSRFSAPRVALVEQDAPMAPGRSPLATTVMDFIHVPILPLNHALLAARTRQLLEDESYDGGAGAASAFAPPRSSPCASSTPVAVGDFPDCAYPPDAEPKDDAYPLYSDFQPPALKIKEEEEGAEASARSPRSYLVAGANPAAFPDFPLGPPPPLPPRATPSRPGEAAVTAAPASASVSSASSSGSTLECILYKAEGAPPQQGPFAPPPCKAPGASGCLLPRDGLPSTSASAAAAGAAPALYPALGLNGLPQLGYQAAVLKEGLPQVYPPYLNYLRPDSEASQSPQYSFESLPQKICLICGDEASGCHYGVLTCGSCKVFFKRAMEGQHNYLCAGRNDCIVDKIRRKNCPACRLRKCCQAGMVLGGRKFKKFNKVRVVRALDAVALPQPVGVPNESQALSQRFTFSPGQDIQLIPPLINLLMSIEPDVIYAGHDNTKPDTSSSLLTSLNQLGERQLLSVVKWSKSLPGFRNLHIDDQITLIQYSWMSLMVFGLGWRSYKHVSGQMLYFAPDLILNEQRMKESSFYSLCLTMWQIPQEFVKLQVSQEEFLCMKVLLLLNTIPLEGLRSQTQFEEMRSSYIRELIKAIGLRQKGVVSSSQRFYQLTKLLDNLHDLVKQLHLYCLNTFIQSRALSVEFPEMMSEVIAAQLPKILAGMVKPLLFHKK
# Sequence of Thyrotropin-releasing hormone receptor (Homo sapiens) (P34981 whole entry, looked up): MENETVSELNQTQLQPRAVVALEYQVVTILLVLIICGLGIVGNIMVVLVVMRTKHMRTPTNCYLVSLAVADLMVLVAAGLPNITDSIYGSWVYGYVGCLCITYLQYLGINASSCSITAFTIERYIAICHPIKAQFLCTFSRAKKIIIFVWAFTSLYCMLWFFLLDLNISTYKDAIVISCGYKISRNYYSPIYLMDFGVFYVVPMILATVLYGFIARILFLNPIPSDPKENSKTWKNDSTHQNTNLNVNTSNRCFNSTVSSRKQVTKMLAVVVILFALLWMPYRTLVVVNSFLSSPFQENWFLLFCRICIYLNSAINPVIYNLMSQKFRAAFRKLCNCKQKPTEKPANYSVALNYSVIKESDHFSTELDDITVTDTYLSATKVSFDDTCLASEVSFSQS
# Sequence of Nuclear receptor subfamily 1 group I member 2 (Rattus norvegicus) (Q9R1A7 whole entry, looked up): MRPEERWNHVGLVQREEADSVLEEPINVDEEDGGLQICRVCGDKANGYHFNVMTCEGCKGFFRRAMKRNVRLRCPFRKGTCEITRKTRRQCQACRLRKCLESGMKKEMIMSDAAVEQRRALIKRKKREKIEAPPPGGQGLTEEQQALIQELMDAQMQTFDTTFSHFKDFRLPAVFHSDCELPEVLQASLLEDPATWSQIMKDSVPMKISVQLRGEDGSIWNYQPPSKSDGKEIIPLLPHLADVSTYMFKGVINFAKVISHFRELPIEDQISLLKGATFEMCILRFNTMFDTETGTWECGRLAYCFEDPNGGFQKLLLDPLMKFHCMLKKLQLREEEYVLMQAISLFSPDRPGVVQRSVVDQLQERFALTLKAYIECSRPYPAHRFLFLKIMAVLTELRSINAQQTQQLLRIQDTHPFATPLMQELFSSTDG
compound,measurement,setting,value
C[C@H]1C[C@H](O)c2ccsc2S1(=O)=O,Potency,[1],inactive
same,Potency,[2],inactive
same,Potency,[3],inactive
same,Potency,[4],inactive
same,Potency,[5],inactive
same,Potency,[6],inactive
same,outcome,[7],inactive
same,Potency,[8],inactive
same,Potency,[9],inactive
same,Potency,[10],inactive
same,Potency,[11],inactive
same,Potency,[12],inactive
CC(CC1c2ccccc2CCc2ccccc21)CN(C)C (centres undefined),Potency,[1],inactive
same,Potency,[2],inactive
same,Potency,[4],23.7 µM (active)
same,Potency,[13],inactive
same,Potency,[14],inactive
same,Potency,[5],inactive
same,Potency,[6],inactive
same,Potency,[9],inactive
same,Potency,[10],inactive
Cc1cccc(N(C)C(=S)Oc2ccc3c(c2)CCC3)c1,Potency,[1],inactive
same,Potency,[2],inactive
same,Potency,[3],11.9 µM (active)
same,Potency,[13],inactive
same,Potency,[5],inactive
same,Potency,[6],inactive
same,Potency,[15],inactive
same,Potency,[10],inactive
same,Potency,[11],inactive
same,Potency,[12],10.6 µM (active)
O=C1Cc2ccccc2N1c1c(Cl)cccc1Cl,Potency,[1],inactive
same,Potency,[2],inactive
same,Potency,[14],inactive
same,Potency,[5],inactive
same,Potency,[6],inactive
same,Potency,[9],inactive
same,Potency,[10],inactive
same,Potency,[12],9.69 µM (active)
O=C1NCCN1CCO,Potency,[1],inactive
same,Potency,[2],inactive
same,Potency,[3],inactive
same,Potency,[4],inactive
same,Potency,[5],inactive
same,Potency,[6],inactive
same,Potency,[9],inactive
same,Potency,[15],inactive
same,Potency,[10],inactive
same,Potency,[11],inactive
same,Potency,[12],inactive
Cc1cc(=O)c2c(O)c3c(O)cc(=O)c4c3c3c(cc(O)c1c23)C(C)(C)C=4O,"activity change, negative = cytotoxicity",[1],-17.3% [at 19 µM] (inactive)
same,activation,[2],-2.51% [at 19 µM] (inactive)
same,"activity, negative = inhibition",[7],1.99% [at 10.5 µM] (inactive)
same,caspase activation,[9],-2.97% [at 19 µM] (inactive)
same,caspase-3/7 activation,[10],-1.78% [at 19 µM] (inactive)
CCOc1cccc(-n2cc(C(=O)N3CCN(c4cc(C(=O)O)c5ccccc5c4)CC3)nc2-c2ccc(C)cc2)c1,Potency,[1],inactive
same,Potency,[2],inactive
same,Potency,[14],inactive
same,Potency,[9],inactive
same,Potency,[15],58.3 µM (active)
same,Potency,[10],58.3 µM (active)
same,Potency,[11],inactive
c1ccc2c(c1)CCc1ccccc1N2,Potency,[1],inactive
same,Potency,[2],inactive
same,Potency,[4],inactive
same,Potency,[5],inactive
same,Potency,[6],inactive
same,Potency,[8],inactive
same,Potency,[16],inactive
same,Potency,[9],inactive
same,Potency,[15],inactive
same,Potency,[10],inactive
same,Potency,[11],inactive
same,Potency,[12],61.4 µM (active) and inactive
CCOC(=O)[C@H](CCc1ccccc1)N[C@@H](C)C(=O)N(CC(=O)O)C1Cc2ccccc2C1,Potency,[1],inactive
same,Potency,[2],inactive
same,Potency,[4],6.68 µM (active)
same,Potency,[5],inactive
same,Potency,[6],inactive
same,outcome,[7],inactive
same,Potency,[8],inactive
same,Potency,[16],inactive
same,Potency,[9],inactive
same,Potency,[10],inactive
same,Potency,[11],inactive
O=C1C(=O)c2ccccc2C(O)=C1C1CCC(c2ccc(Cl)cc2)CC1 (centres undefined),Potency,[1],inactive
same,Potency,[2],inactive
same,Potency,[4],inactive
same,Potency,[13],inactive
same,Potency,[5],inactive
same,Potency,[6],inactive
same,outcome,[7],inactive
same,Potency,[8],inactive
same,Potency,[9],inactive
same,Potency,[15],16.8 µM (active)
same,Potency,[10],inactive
same,max activation,[17],0.127% (inactive)
same,Potency,[18],inactive
CC(C)c1nc(CN(C)C(=O)N[C@H](C(=O)N[C@@H](Cc2ccccc2)C[C@H](O)[C@H](Cc2ccccc2)NC(=O)OCc2cncs2)C(C)C)cs1,Potency,[1],13.3 µM (active)
same,Potency,[2],inactive
same,Potency,[4],29.8 µM (active)
same,Potency,[14],inactive
same,Potency,[5],inactive
same,Potency,[6],inactive
same,outcome,[7],inactive
same,Potency,[8],inactive
same,Potency,[9],inactive
same,Potency,[15],23.7 µM (active)
same,Potency,[10],inactive
same,Potency,[11],21.1 µM (active)
same,Potency,[12],5.96 µM (active)
COc1cc(C(=O)NCCCCCC(=O)O)cc(OC)c1OC,Potency,[1],inactive
same,Potency,[2],inactive
same,Potency,[4],inactive
same,Potency,[13],inactive
same,Potency,[14],inactive
same,Potency,[5],inactive
same,Potency,[6],inactive
same,outcome,[7],inactive
same,Potency,[8],inactive
same,Potency,[16],inactive
same,Potency,[9],inactive
same,Potency,[15],inactive
same,Potency,[10],inactive
same,Potency,[11],inactive
same,Potency,[12],inactive
same,max activation,[17],-0.807% (inactive)
same,Potency,[18],inactive
CCCCCCCCOc1ccc(C(=O)O)cc1,Potency,[1],inactive
same,Potency,[2],inactive
same,Potency,[3],48 µM (active)
same,Potency,[14],inactive
same,Potency,[5],inactive
same,Potency,[6],inactive
same,outcome,[7],inactive
same,Potency,[8],inactive
same,Potency,[9],inactive
same,Potency,[10],inactive
same,Potency,[11],inactive
